Autofluor 339 – intrinsic fluorescence of library compounds, ex339/em460 – biochemical, MLSMR library, data from DPM-DC assay, artefact control, profiling panel; fluorescence fold increase at 10 µM; compound autofluorescence, ex339/em460 nm, NADH buffer; hits give high values; 1 = no-compound wells, NADH background; 65,000 tested, 5.5% active; AID 709, 2007;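 active means at 10 µM, mean starting fluorescence two-fold or more over control wells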;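 further: signal is the first read of a kinetic run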
DPM-DC inhibit – S. pneumoniae DPM-DC inhibitors, primary screen, biochemical, PK/LDH-coupled NADH fluorescence. diphosphomevalonate decarboxylase (Streptococcus pneumoniae D39). purified DPM-DC. calls only at 10 µM. 65,000 tested, 0.49% active;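 active means the 320 compounds with the highest percent inhibition in the single-dose primary screen, excluding strongly autofluorescent ones, cut at about 32% in these data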;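 further: kinetic rate of NADH fluorescence loss reporting ADP formed by the decarboxylase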
Spn PMK inh – S. pneumoniae PMK inhibitors, primary screen, biochemical, mevalonate pathway, pilot trial included; phosphomevalonate kinase (Streptococcus pneumoniae D39); purified PMK, PK/LDH-coupled NADH absorbance 340 nm; inhibition, % at 10 µM; 65,000 tested, 0.49% active;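 active means top-ranked compounds by inhibition in the single 10 µM screen, taking a fixed number of the strongest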;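 further: 0% = full reaction with DMSO carrier and 100% = background rate without enzyme reaction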
Spn MK inh – S. pneumoniae MK inhibitors, primary screen, biochemical, PK/LDH-coupled NADH absorbance | AID 555, 2006 | purified MK, PK/LDH-coupled NADH absorbance 340 nm | mevalonate kinase [Streptococcus pneumoniae D39] | 65,000 tested, 0.48% active | inhibition, % at 10 µM;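 active means ranked among the strongest by inhibition in the single 10 µM screen, a fixed top-ranked set picked for dose follow-up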
A340 absorber – compound light absorbance at 340 nm, profiling panel, artefact control, biochemical, MLSMR library, data from PS, PMK, MK assays; 65,000 tested, under 10 active; fold change at 10 µM; compound absorbance at 340 nm, fold over control;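 active means at 10 µM dose, initial 340 nm absorbance at least 2 fold that of control wells; inactive means change under 2 fold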;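 further: initial absorbance extrapolated from kinetic A340 decline of NADH oxidation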
NADH coupling – inhibitors of PK/LDH coupling enzymes, profiling panel, artefact control, biochemical, MLSMR library; coupled PK/LDH NADH assays, four targets; IC50, µM (series often up to 10 µM), for inactives: at the top dose inhibition; 65,000 tested, 0.02% active; AID 774, 2007;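 active means single-dose screening hits from any of four coupled enzyme assays that gave an IC50 when retested across doses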;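 further: the DPM-DC format reads NADH fluorescence rather than 340 nm absorbance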
Active calls of the source: *; i = inactive; . = not tested or not shown; + = active, no number. Most compounds without a hit are left out; they make up all but 6.8% or so of the library.

SMILES	Autofluor 339	DPM-DC inhibit	Spn PMK inh	Spn MK inh	A340 absorber	NADH coupling
COc1ccc(OC)c(NC(=O)CNC(=O)Cn2ccc3ccccc3c2=O)c1	1.19	i	30.0*	6.0	1.07	14.0%
COc1cccc(CNCc2ccccn2)c1OC	1.08	i	12.0	53.0*	1.02	22.0%
CSc1nc2nc(C)cc(-c3ccccc3)n2n1	1.73	i	1.0	10.0	1.04	7.0%
Cc1nc2cc(-c3cccc(F)c3)nn2c(N2CCOCC2)c1C	1.28	i	23.0	0.0	1.04	9.0%
CCOc1ccc2[nH]c(=O)c(CN(Cc3ccccc3)C(=O)N3CCCC3)cc2c1	2.15*	i	15.0	8.0	1.01	7.0%
Cc1cc(C(=O)NCc2ccccc2Br)no1	1.14	i	5.0	1.0	1.04	2.0%
COCCNC(=O)c1c(N)n(/N=C/c2cccs2)c2nc3ccccc3nc12	2.48*	.	0.0	0.0	1.11	2.0%
COC(=O)c1ccc(C(=O)OC)c(N)c1	3.95*	.	0.0	6.0	1.03	3.0%
CCOC(=O)c1oc2c(CN3CCN(C)CC3)c(O)ccc2c(=O)c1-c1ccccc1OC	0.97	i	1.0	1.0	1.01	1.0%
N=c1c(C(=O)NCc2ccccc2)cc2c(=O)n3ccccc3nc2n1Cc1ccco1	1.85	i	0.0	0.0	1	6.0%
COCCNC(=O)c1cc2c(-c3ccccc3F)nn(C)c2s1	2.03*	i	13.0	12.0	0.98	7.0%
Cc1ccc(S(=O)(=O)N2CCOCC(=O)NCCOCCNC(=O)COCC2)cc1	1.03	+	0.0	4.0	0.99	11.0%
COc1ccc(NC(=O)c2cnc3sccn3c2=O)cc1OC	1.04	i	8.0	3.0	1.14	5.0%
CCN(CC)Cc1c(O)ccc2c(C)c(CC(=O)OC)c(=O)oc12	2.36*	.	5.0	6.0	1.16	6.0%
Clc1ccc(C2=Nn3c(nnc3-c3n[nH]c4c3CCC4)SC2)cc1Cl	1.07	i	4.0	3.0	1.02	2.0%
CCC(=O)Nc1cc2c(cc1C(C)=O)OCCO2	1.54	i	0.0	16.0	1.06	8.0%
c1ccc2c(c1)nc(N1CCOCC1)c1c3ccccc3[nH]c21	3.6*	.	9.0	7.0	1.08	8.0%
CCCOC(=O)Cc1n[nH]c(=O)[nH]c1=O	0.55	+	10.0	5.0	0.96	20.0%
O=c1c[n+]([O-])c2ccccc2n1OCc1ccccn1	1.18	i	0.0	0.0	1.03	1.0%
COc1ccc2[nH]c(C(=O)O)c(CCNC(C)=O)c2c1	2.49*	i	11.0	3.0	1.01	12.0%
O=C(c1cc2ccccc2o1)c1cccs1	1.09	i	1.0	3.0	1.17	1.0%
Cc1csc(NC(=O)CCC(=O)N(CC(=O)NC2CCCC2)Cc2ccco2)n1	1.2	i	18.0	0.0	0.99	6.0%
N#Cc1nc(-c2ccco2)oc1NCc1ccc(F)cc1	3.3*	i	10.0	11.0	1.03	15.0%
C=CCNC(=O)C(C#N)c1nc2ccccc2nc1N1CCCCCC1 (centres undefined)	2.27*	.	0.0	0.0	1.03	0.0%
CCn1c(COc2cccc(OC)c2)nnc1SCC(=O)Nc1cccc(OC)c1	1.08	i	18.0	4.0	0.99	7.0%
O=S(=O)(c1cccc(-c2cn3cccnc3n2)c1)N1CCOCC1	3.77*	.	14.0	11.0	1.09	13.0%
O=c1c2ccccc2c(C=NCCO)c(O)n1-c1ccccc1	1.17	i	0.0	0.0	1.11	0.0%
COc1ccccc1CC1(C)NC(=O)N(CC(=O)Nc2cc(C)on2)C1=O (centres undefined)	1.04	i	13.0	9.0	1	3.0%
